From ChEMBL document CHEMBL4513135, “CO-ADD screening of IQOG CSIS (Spain) compounds”
Several values for one entry are separate records, joined by “and”; a condition that tells them apart may be missing. Equal values may be shown once. Measured potencies and affinities stand elsewhere.

Legend:
Klebsiella pneumoniae = conditions: Concentration 32 ug.mL-1, ASSAY_TEST Inhibition of Bacterial Growth, detection method Absorption (OD600), MEDIA CAMHB, plate type 384well, NBS, CORNING #3640, time 18 hr
Candida albicans = conditions: 32 ug/mL
Cryptococcus neoformans = conditions: Concentration 32 ug.mL-1, ASSAY_TEST Inhibition of Fungal Growth, detection method Resazurin, Absorption (OD600-OD570), plate type 384well, NBS, CORNING #3640

## O=C(O)C(=Cc1ccccc1)NC(=O)c1ccccc1
Klebsiella pneumoniae
  Inhibition: 27.9%
Candida albicans
  Inhibition: 0.44%
Cryptococcus neoformans
  Inhibition: -6.77%

## CC(=O)O[C@H]1CC[C@H](NC(=O)c2ccccc2)CC1
Klebsiella pneumoniae
  Inhibition: 10.24%
Candida albicans
  Inhibition: 3.3%
Cryptococcus neoformans
  Inhibition: -39.27%

## Cl.NNN1CCc2ccccc21
Klebsiella pneumoniae
  Inhibition: 17.38%
Candida albicans
  Inhibition: 2.29%
Cryptococcus neoformans
  Inhibition: -9.55%

## CCOC(=O)C1=C(C)Nc2nc3c(c(N)c2C1c1cccc(OC)c1)CCCC3 (stereo not drawn)
Klebsiella pneumoniae
  Inhibition: 2.7%
Candida albicans
  Inhibition: 5.35%
Cryptococcus neoformans
  Inhibition: -90.12%

## C#CCN(C)Cc1cc2cc(OCCCCC3CCN(Cc4ccccc4)CC3)ccc2n1C.Cl
Klebsiella pneumoniae
  Inhibition: 25.34%
Candida albicans
  Inhibition: 2.11%
Cryptococcus neoformans
  Inhibition: -16.02%

## Cc1nc(Nc2ccccc2)c2cnn(-c3ccccc3)c2n1
Klebsiella pneumoniae
  Inhibition: 17.53%
Candida albicans
  Inhibition: 0.68%
Cryptococcus neoformans
  Inhibition: -5.65%

## O=C(O)c1c[nH]c2ccccc12
Klebsiella pneumoniae
  Inhibition: -9.13%
Candida albicans
  Inhibition: 6.48%
Cryptococcus neoformans
  Inhibition: -9.05%

## CC/C(C)=N/NC(=O)Cc1c[nH]c2ccccc12
Klebsiella pneumoniae
  Inhibition: 0.18%
Candida albicans
  Inhibition: -0.57%
Cryptococcus neoformans
  Inhibition: -5.32%

## Cc1ccc(C2C(C#N)=C(N)Oc3c2ccc2ccccc32)cc1 (stereo not drawn)
Klebsiella pneumoniae
  Inhibition: 1.87%
Candida albicans
  Inhibition: -0.54%
Cryptococcus neoformans
  Inhibition: -6.98%

## COc1nc2ccc(C)cc2cc1C=O
Klebsiella pneumoniae
  Inhibition: -5.34%
Candida albicans
  Inhibition: 5.7%
Cryptococcus neoformans
  Inhibition: -4.83%

## CNCc1cc2cc(OC)ccc2n1C.Cl
Klebsiella pneumoniae
  Inhibition: 8.64%
Candida albicans
  Inhibition: -1.26%
Cryptococcus neoformans
  Inhibition: 1.35%

## COc1ccc(-c2cc(-c3cc4ccc(F)cc4nc3Cl)cc(=O)[nH]2)cc1
Klebsiella pneumoniae
  Inhibition: -16.09%
Candida albicans
  Inhibition: 1.94%
Cryptococcus neoformans
  Inhibition: -21.89%

## CN1C/C(=C\Cl)n2c1c(C#N)cc(C#N)c2=O
Klebsiella pneumoniae
  Inhibition: 5.49%
Candida albicans
  Inhibition: 1.11%
Cryptococcus neoformans
  Inhibition: -52.5%

## Cl.ClCCCN1CCCCC1
Klebsiella pneumoniae
  Inhibition: 13.52%
Candida albicans
  Inhibition: 1.17%
Cryptococcus neoformans
  Inhibition: -10.65%

## N#CC1=C(Cl)Oc2c(ccc3ccccc23)C1c1ccc([N+](=O)[O-])cc1 (stereo not drawn)
Klebsiella pneumoniae
  Inhibition: 16.96%
Candida albicans
  Inhibition: 10.5%
Cryptococcus neoformans
  Inhibition: -69.24%

## Cl.Nc1c2c(nc3c1C(c1ccccc1)c1ccc4ccccc4c1O3)CCCC2 (stereo not drawn)
Klebsiella pneumoniae
  Inhibition: 22.34%
Candida albicans
  Inhibition: 1.77%
Cryptococcus neoformans
  Inhibition: -1.1%

## N#Cc1c(N)nc(Cl)c(C#N)c1-c1ccccc1
Klebsiella pneumoniae
  Inhibition: 1.22%
Candida albicans
  Inhibition: 6.28%
Cryptococcus neoformans
  Inhibition: -2.34%

## Cc1ccc2[nH]c(=O)c(C=O)cc2c1
Klebsiella pneumoniae
  Inhibition: 6.41%
Candida albicans
  Inhibition: 1.79%
Cryptococcus neoformans
  Inhibition: 4.75%

## N#CC1=C(N)Oc2ccc3ccccc3c2C1c1ccccc1 (stereo not drawn)
Klebsiella pneumoniae
  Inhibition: 9.26%
Candida albicans
  Inhibition: 1.08%
Cryptococcus neoformans
  Inhibition: -36.46%

## O[C@H]1CC[C@H](NCc2ccccc2)CC1
Klebsiella pneumoniae
  Inhibition: 16.79%
Candida albicans
  Inhibition: -0.77%
Cryptococcus neoformans
  Inhibition: -37.74%

## Cn1c(C(=O)O)cc2ccccc21
Klebsiella pneumoniae
  Inhibition: 18.05%
Candida albicans
  Inhibition: 24.1%
Cryptococcus neoformans
  Inhibition: 5.37%

## COc1ccc(-c2cc(-c3ccccc3)c(C#N)c(N)n2)cc1
Klebsiella pneumoniae
  Inhibition: -4.32%
Candida albicans
  Inhibition: -5.4%
Cryptococcus neoformans
  Inhibition: -104.15%

## COc1nc2nc3c(c(N)c2cc1C#N)CCCC3
Klebsiella pneumoniae
  Inhibition: 13.26%
Candida albicans
  Inhibition: 2.72%
Cryptococcus neoformans
  Inhibition: -84.27%

## O=C1NC(=S)N/C1=C\c1ccccc1
Klebsiella pneumoniae
  Inhibition: 18.56%
Candida albicans
  Inhibition: 0.81%
Cryptococcus neoformans
  Inhibition: -1.21%

## COc1cc(C2C(C#N)=C(N)Oc3c2ccc2ccccc32)ccc1O (stereo not drawn)
Klebsiella pneumoniae
  Inhibition: -1.93%
Candida albicans
  Inhibition: 22.7%
Cryptococcus neoformans
  Inhibition: -42.63%

## CC(=O)N1CC(=O)NC1=S
Klebsiella pneumoniae
  Inhibition: 17.26%
Candida albicans
  Inhibition: 1.1%
Cryptococcus neoformans
  Inhibition: 1.05%

## COc1cccc(C2C(C#N)=C(N)Oc3ccc4ccccc4c32)c1 (stereo not drawn)
Klebsiella pneumoniae
  Inhibition: 12.24%
Candida albicans
  Inhibition: 1.77%
Cryptococcus neoformans
  Inhibition: -37.42%

## Cn1ccnc1C1c2ccc3ccccc3c2Oc2nc3c(c(N)c21)CCCCC3 (stereo not drawn)
Klebsiella pneumoniae
  Inhibition: 8.79%
Candida albicans
  Inhibition: 1.99%
Cryptococcus neoformans
  Inhibition: -67.84%

## C#CCN(C)Cc1cc2cc(OCCCC3CCN(Cc4ccc(C#N)cc4)CC3)ccc2n1C
Klebsiella pneumoniae
  Inhibition: 2.67%
Candida albicans
  Inhibition: 4.18%
Cryptococcus neoformans
  Inhibition: -50.05%

## COc1ccccc1C1c2c(ccc3ccccc23)OC(=N)C1(Br)C#N (stereo not drawn)
Klebsiella pneumoniae
  Inhibition: 13.77%
Candida albicans
  Inhibition: 5.01%
Cryptococcus neoformans
  Inhibition: -63.67%

## Cl.Nc1c2c(nc3c1C(c1c(Cl)cccc1Cl)c1ccc4ccccc4c1O3)CCCC2 (stereo not drawn)
Klebsiella pneumoniae
  Inhibition: 3.98%
Candida albicans
  Inhibition: -1.11%
Cryptococcus neoformans
  Inhibition: -3.69%

## O=Cc1c(-c2ccc(Br)cc2)nc2ccccn12
Klebsiella pneumoniae
  Inhibition: 19.86%
Candida albicans
  Inhibition: 0.21%
Cryptococcus neoformans
  Inhibition: -4.41%

## N#Cc1cccnc1Cl
Klebsiella pneumoniae
  Inhibition: 9.13%
Candida albicans
  Inhibition: -0.53%
Cryptococcus neoformans
  Inhibition: -53.41%

## N#CC1=C(N)Oc2ccc3ccccc3c2C1c1ccccc1[N+](=O)[O-] (stereo not drawn)
Klebsiella pneumoniae
  Inhibition: 9.29%
Candida albicans
  Inhibition: 2.32%
Cryptococcus neoformans
  Inhibition: -44.45%

## Cc1[nH]nc2c1C(c1ccc(O)c(O)c1)C(C#N)=C(N)O2 (stereo not drawn)
Klebsiella pneumoniae
  Inhibition: 21.92%
Candida albicans
  Inhibition: 0.31%
Cryptococcus neoformans
  Inhibition: 0.65%

## COc1ccc2nc(Cl)c(C=O)cc2c1
Klebsiella pneumoniae; 32 ug/mL
  Inhibition: -0.34% and -2.5%
Candida albicans
  Inhibition: 7.25% and 8.8%
Cryptococcus neoformans; 32 ug/mL
  Inhibition: -8.56% and -8.89%
